“And” between values parts separate entries of the source, which are not always exact repeats. Equal entries are not always repeated. Among all 5,500 compounds or so, about 2,000 (36%) were called active. Inconclusive results (about 18%) are left out. No stated cut-off is given here; in the data, active means normalized growth mostly below about 0.91 (no sharp cut-off); inconclusive means no clear call, values can overlap the other calls; inactive means mostly above about 0.92. The list shows a part of the results.
Experiment: chemical genetic growth profiling, strain panel (AID 1159580);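 further: tested at 20 µM; growth read once vehicle control cultures reached saturation at 30 °C; 1 = growth at the plate median or of vehicle wells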
Settings: S. cerevisiae deletion strains, growth OD

Measured: normalized growth

CC(=O)O[C@H]1C[C@@H](OC(C)=O)C(C)(C)C2C[C@@H](OC(C)=O)[C@]3(C)C(CC[C@@]4(C)[C@H](c5ccoc5)C(=O)[C@H]5O[C@]543)[C@]21C (stereo partly drawn)
inactive: locus YAL021C, strain ccr4, stronger effect = lower value 0.992 | locus YAL026C, strain drs2, stronger effect = lower value 0.991 | locus YAL030W, strain snc1, stronger effect = lower value 0.99 | locus YBL061C, strain skt5, stronger effect = lower value 1 | locus YBR009C, strain hhf1, stronger effect = lower value 1 | locus YBR021W, strain FUR4, stronger effect = lower value 0.966 | locus YBR023C, strain chs3, stronger effect = lower value 1.01 | locus YBR171W, strain sec66, stronger effect = lower value 1 | locus YBR229C, strain ROT2, stronger effect = lower value 1.01 | locus YBR231C, strain swc5, stronger effect = lower value 1 | locus YBR279W, strain paf1, stronger effect = lower value 1 | locus YCL011C, strain gbp2, stronger effect = lower value 1.01 | locus YCL016C, strain dcc1, stronger effect = lower value 0.998 | locus YCL029C, strain bik1, stronger effect = lower value 1.01 | locus YCL061C, strain MRC1, stronger effect = lower value 0.997 | locus YCL069W, strain vba3, stronger effect = lower value 1 | locus YCR088W, strain abp1, stronger effect = lower value 0.995 | locus YDL005C, strain med2, stronger effect = lower value 0.986 | locus YDL035C, strain GPR1, stronger effect = lower value 0.969 | locus YDL040C, strain nat1, stronger effect = lower value 0.995 | locus YDL074C, strain BRE1, stronger effect = lower value 0.975 | locus YDL101C, strain DUN1, stronger effect = lower value 1.02 | locus YDL134C, strain PPH21, stronger effect = lower value 1.02 | locus YDL185W, strain tfp1, stronger effect = lower value 1.02 | locus YDL192W, strain arf1, stronger effect = lower value 1.01 | locus YDR001C, strain nth1, stronger effect = lower value 0.981 | locus YDR069C, strain doa4, stronger effect = lower value 0.993 | locus YDR101C, strain arx1, stronger effect = lower value 0.994 | locus YDR137W, strain rgp1, stronger effect = lower value 0.935 | locus YDR150W, strain NUM1, stronger effect = lower value 1.02 | locus YDR159W, strain sac3, stronger effect = lower value 1.02 | locus YDR162C, strain NBP2, stronger effect = lower value 0.987 | locus YDR195W, strain ref2 0.985 | locus YDR297W, strain sur2, stronger effect = lower value 0.996 | locus YDR318W, strain mcm21, stronger effect = lower value 1.01 | locus YDR334W, strain swr1, stronger effect = lower value 0.991 | locus YDR335W, strain msn5, stronger effect = lower value 0.994 | locus YDR388W, stronger effect = lower value 1.04 | locus YDR392W, strain spt3, stronger effect = lower value 1.02 | locus YDR502C, strain sam2, stronger effect = lower value 1.02 | locus YEL003W, strain gim4, stronger effect = lower value 1 | locus YEL037C, strain rad23, stronger effect = lower value 1 | locus YEL061C, strain CIN8 (second series), stronger effect = lower value 0.995 | locus YEL061C, strain CIN8, stronger effect = lower value 1.01 | locus YER015W, strain faa2, stronger effect = lower value 1.01 | locus YER016W, strain bim1, stronger effect = lower value 0.997 | locus YER110C, stronger effect = lower value 1.03 | locus YER111C, strain swi4, stronger effect = lower value 1 | locus YER155C, strain BEM2 (second series), stronger effect = lower value 0.998 | locus YER155C, strain BEM2, stronger effect = lower value 1.02 | locus YER167W, strain BCK2, stronger effect = lower value 1.01 | locus YFR010W, strain ubp6, stronger effect = lower value 0.989 | locus YGL078C, strain dbp3, stronger effect = lower value 1 | locus YGL086W, strain mad1, stronger effect = lower value 1.01 | locus YGL167C, strain pmr1, stronger effect = lower value 1 | locus YGL173C, strain kem1, stronger effect = lower value 1.01 | locus YGL227W, strain vid30, stronger effect = lower value 0.996 | locus YGL240W, strain doc1, stronger effect = lower value 1.01 | locus YGL248W, strain PDE1, stronger effect = lower value 1.02 | locus YGL253W, strain hxk2, stronger effect = lower value 1 | locus YGR135W, strain pre9, stronger effect = lower value 1.05 | locus YGR252W, strain gcn5, stronger effect = lower value 0.996 | locus YHR013C, strain ard1, stronger effect = lower value 1.01 | locus YHR027C, strain rpn1, stronger effect = lower value 0.99 | locus YHR030C, strain SLT2, stronger effect = lower value 1.01 and 0.945 | locus YHR079C, strain IRE1 (second series), stronger effect = lower value 1.03 | locus YHR079C, strain IRE1, stronger effect = lower value 0.925 | locus YHR094C, strain hxt1, stronger effect = lower value 1.03 | locus YHR129C, strain ARP1, stronger effect = lower value 1.02 | locus YHR142W, strain chs7, stronger effect = lower value 1 | locus YHR200W, strain rpn10, stronger effect = lower value 1.02 | locus YIL066C, strain RNR3, stronger effect = lower value 0.98 | locus YIL073C, strain SPO22, stronger effect = lower value 1.01 | locus YIL125W, strain kgd1, stronger effect = lower value 1.01 | locus YIR030C, strain dcg1, stronger effect = lower value 1.02 | locus YJL092W, strain hpr5, stronger effect = lower value 1.01 | locus YJL095W, strain BCK1 (second series), stronger effect = lower value 1 | locus YJL095W, strain BCK1, stronger effect = lower value 1.03 and 0.969 | locus YJL115W, strain asf1, stronger effect = lower value 0.987 | locus YJL129C, strain trk1, stronger effect = lower value 0.973 | locus YJL134W, strain LCB3, stronger effect = lower value 1.02 | locus YJL154C, strain vps35, stronger effect = lower value 0.991 | locus YJL164C, strain tpk1, stronger effect = lower value 1 | locus YJL166W, strain qcr8, stronger effect = lower value 1.01 | locus YJL168C, strain set2, stronger effect = lower value 1.04 | locus YJL187C, strain SWE1 (second series), stronger effect = lower value 1.02 | locus YJL187C, strain SWE1, stronger effect = lower value 1 | locus YJR066W, strain TOR1, stronger effect = lower value 0.888 | locus YJR075W, strain HOC1, stronger effect = lower value 1.04 | locus YKL009W, strain mrt4, stronger effect = lower value 0.898 | locus YKL068W, stronger effect = lower value 1.02 | locus YKL085W, strain MDH1 (second series), stronger effect = lower value 1.01 | locus YKL085W, strain MDH1, stronger effect = lower value 1.01 | locus YKL160W, strain elf1, stronger effect = lower value 0.996 | locus YKL190W, strain CNB1, stronger effect = lower value 1.01 | locus YKR001C, strain vps1, stronger effect = lower value 0.993 | locus YKR026C, strain gcn3, stronger effect = lower value 0.997 | locus YKR091W, strain srl3, stronger effect = lower value 0.995 | locus YLL001W, strain dnm1, stronger effect = lower value 1 | locus YLL026W, stronger effect = lower value 1 | locus YLL041C, strain sdh2, stronger effect = lower value 0.994 | locus YLR027C, strain aat2, stronger effect = lower value 1.02 | locus YLR039C, strain RIC1, stronger effect = lower value 1.02 | locus YLR058C, strain SHM2, stronger effect = lower value 1.01 | locus YLR102C, strain apc9, stronger effect = lower value 1.02 | locus YLR113W, strain HOG1, stronger effect = lower value 1.03 | locus YLR221C, strain rsa3, stronger effect = lower value 1 | locus YLR258W, strain gsy2, stronger effect = lower value 0.995 | locus YLR262C, strain YPT6 (second series), stronger effect = lower value 0.95 | locus YLR268W, strain sec22, stronger effect = lower value 0.982 | locus YLR320W, strain mms22, stronger effect = lower value 1 | locus YLR330W, strain CHS5, stronger effect = lower value 1.02 | locus YLR342W, strain FKS1, stronger effect = lower value 1.01 | locus YLR357W, strain rsc2, stronger effect = lower value 1.01 | locus YLR370C, strain arc18, stronger effect = lower value 1 | locus YLR371W, strain rom2, stronger effect = lower value 1.03 | locus YLR384C, strain iki3, stronger effect = lower value 0.995 | locus YLR418C, strain cdc73, stronger effect = lower value 1.05 | locus YML016C, strain PPZ1, stronger effect = lower value 1.01 | locus YML032C, strain rad52, stronger effect = lower value 0.995 | locus YML120C, strain ndi1, stronger effect = lower value 1 | locus YML124C, strain tub3, stronger effect = lower value 1.02 | locus YMR058W, strain fet3, stronger effect = lower value 0.99 | locus YMR078C, strain ctf18, stronger effect = lower value 1.01 | locus YMR125W, strain sto1, stronger effect = lower value 0.978 | locus YMR129W, stronger effect = lower value 1 | locus YMR205C, strain PFK2, stronger effect = lower value 1.01 | locus YMR223W, strain ubp8, stronger effect = lower value 1.01 | locus YMR231W, strain pep5, stronger effect = lower value 0.978 | locus YMR307W, strain GAS1, stronger effect = lower value 0.931 | locus YNL067W, strain RPL9B, stronger effect = lower value 1.04 | locus YNL071W, strain lat1, stronger effect = lower value 0.996 | locus YNL128W, strain TEP1, stronger effect = lower value 0.991 | locus YNL153C, strain GIM3, stronger effect = lower value 1.02 | locus YNL183C, strain NPR1, stronger effect = lower value 0.904 | locus YNL209W, strain ssb2, stronger effect = lower value 1 | locus YNL233W, strain BNI4, stronger effect = lower value 0.973 | locus YNL248C, strain rpa49, stronger effect = lower value 0.969 | locus YNL250W, strain rad50, stronger effect = lower value 1.06 | locus YNL271C, strain bni1, stronger effect = lower value 1.01 | locus YNL298W, strain CLA4, stronger effect = lower value 1.01 | locus YNL307C, strain MCK1, stronger effect = lower value 1.02 | locus YNL322C, strain KRE1 (second series), stronger effect = lower value 1.01 | locus YNR049C, strain mso1, stronger effect = lower value 1.01 | locus YNR052C, strain pop2, stronger effect = lower value 1.02 | locus YOL006C, strain TOP1, stronger effect = lower value 0.962 | locus YOL012C, strain htz1 1.21 | locus YOL147C, strain pex11, stronger effect = lower value 1.03 | locus YOR001W, strain rrp6, stronger effect = lower value 0.985 | locus YOR061W, strain CKA2, stronger effect = lower value 0.998 | locus YOR069W, strain VPS5, stronger effect = lower value 1.02 | locus YOR070C, strain gyp1, stronger effect = lower value 1 | locus YOR080W, strain dia2, stronger effect = lower value 1.01 | locus YOR083W, strain WHI5, stronger effect = lower value 0.991 | locus YOR106W, strain vam3, stronger effect = lower value 0.985 | locus YOR136W, strain idh2, stronger effect = lower value 1.01 | locus YOR144C, strain elg1, stronger effect = lower value 1.02 | locus YOR184W, strain ser1, stronger effect = lower value 0.965 | locus YOR231W, strain MKK1, stronger effect = lower value 0.919 | locus YOR265W, strain rbl2, stronger effect = lower value 0.997 | locus YOR270C, strain vph1, stronger effect = lower value 0.875 | locus YOR290C, strain snf2, stronger effect = lower value 1 | locus YOR316C, strain cot1, stronger effect = lower value 1.02 | locus YPL051W, strain arl3, stronger effect = lower value 1.01 | locus YPL078C, strain atp4, stronger effect = lower value 0.991 | locus YPL106C, strain sse1, stronger effect = lower value 1.05 | locus YPL240C, strain hsp82, stronger effect = lower value 0.998 | locus YPL256C, strain CLN2, stronger effect = lower value 0.994 | locus YPR119W, strain clb2, stronger effect = lower value 1.02 | locus YPR141C, strain kar3, stronger effect = lower value 1.03 | locus YPR163C, strain tif3, stronger effect = lower value 1.02 | locus YPR167C, strain met16, stronger effect = lower value 1.01 | strain wtn01, stronger effect = lower value 0.987
